Measured potencies and affinities stand elsewhere.
What follows are compounds tested against HMG-CoA reductase [Enterococcus faecalis] (UniProt Q9FD70) (assay: class II HMG-CoA reductase inhibition potency – biochemical, Enterococcus faecalis, confirmation (AID 1233;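 further: 0% = full reaction carrier wells and 100% = background wells lacking mevalonate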)). Details: purified E. faecalis HMGR, NADPH absorbance 340 nm kinetics; series mostly up to 100 µM; inhibition: at the top concentration.

inhibition, inactive:
Cc1ccc(S(=O)(=O)N2CCCC2C(=O)Nc2nc3ccccc3s2)cc1 (stereo not drawn) -3.26%, COc1cccc(NC(=O)c2cc(-c3ccncc3)nc3c(C)cc(C)cc23)c1 -5.32%, CC(=O)Nc1ccc(Cc2nc3ccccc3[nH]2)cc1 -3.93%, CC(C)NC(=O)c1ccccc1NC(=O)C(C)Oc1ccccc1 (stereo not drawn) -3.55%, CCNC(=O)NC(=O)C(C)OC(=O)c1ccc(-n2nc(SC)sc2=S)cc1 (stereo not drawn) -5.23%, COC(=O)CNC(=O)c1cc(OC)cc(OC)c1 -3.23%, COc1ccc(N=c2ssnc2Cl)cc1 -7.45%, CCc1ccc(NC(=O)CN2C(=O)C(=O)N(Cc3ccccc3)C2=O)cc1 -2.36%, CC(=O)NC(Cc1cccc(F)c1)C(=O)NC1CCN(c2ncccc2[N+](=O)[O-])CC1 (stereo not drawn) -11.6%, Cn1c(=O)c(C(=O)CSc2ccccc2)c(N)n(Cc2ccccc2)c1=O -1.18%, Cc1cccc(C(=O)Nc2cc(=O)n(C)c(=O)n2C)c1 0.43%, Cc1nnc(SCc2ccccc2Cl)n1CC1CCCO1 (stereo not drawn) -1.03%, Cc1cc(N2CCN(c3nc(-c4ccc([N+](=O)[O-])cc4)cs3)CC2)c2ccccc2n1 -5.17%, COc1ccc(NC(=O)N(Cc2cc3ccc(OC)cc3[nH]c2=O)CC2CCCO2)cc1 (stereo not drawn) -3.89%, Cc1cc(=O)[nH]c(SCC(=O)C23CC4CC(CC(C4)C2)C3)c1C#N 0.65%, COC(=O)C(C)n1cnc2c(nnn2-c2ccc(OC)cc2)c1=O (stereo not drawn) -0.41%, CCN(CC)CCOc1nc(C)nc2c1oc1ccccc12 -5.2%, C/C(=N/NC(=O)c1cc(O)c(O)c(O)c1)c1ccc([N+](=O)[O-])cc1 7.14%

From PubChem BioAssay AID1233 (SRMLSC, 2008)
